Source: the supplement of paper PMC6853941
Counter-ions that a name gives are not always drawn. Unmarked numbers belong to inactive results.

System: MCF10A
Assay: perturbation Mahalanobis distance of morphological profile vs DMSO controls (Mahalanobis distance (SD units)); higher = stronger morphological change, active = 7 or more
Settings: 72 h
Method: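 MCF10A cells were seeded onto drugs dispensed acoustically into 384-well plates, using one dose per drug chosen from its human peak plasma concentration, and incubated for 72 h at 37 °C. Cells were stained for DNA, tubulin and mitochondria and imaged; 78 CellProfiler features were extracted, plate-normalised and compared with DMSO wells.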

[1] = screen batch: Batch1_Mahalanobis_Distance
[2] = screen batch: Batch2_Mahalanobis_Distance

| SMILES | perturbation Mahalanobis distance [1] | perturbation Mahalanobis distance [2] |
| --- | --- | --- |
| NC12CC3CC(CC(C3)C1)C2 [Amantadine] (19.85 µM) | 2.66 | 3.87 |
| NNc1nncc2ccccc12 [Hydralazine] (15.6 µM) | 4.07 | 3.91 |
| CCc1c2c(nc3ccc(O)cc13)-c1cc3c(c(=O)n1C2)COC(=O)[C@]3(O)CC [7-Ethyl-10-Hydroxy-Camptothecin] (16.78 µM) | 2.85 | 2.55 |
| O=C1C(CCS(=O)c2ccccc2)C(=O)N(c2ccccc2)N1c1ccccc1 (racemic) [(+/-)-Sulfinpyrazone] (41.84 µM) | 3.46 | 2.61 |
| CCCCCCCN(CC)CCCC(O)c1ccc(NS(C)(=O)=O)cc1 (stereo unspecified) [Ibutilide] (0.08 µM) | 2.16 | 2.06 |
| C[C@@H]1O[C@@]2(CS1)CN1CCC2CC1 [Cevimeline] (1.5 µM) | 3.07 | 3.45 |
| Cc1cc(C)cc(OCC2CNC(=O)O2)c1 (stereo unspecified) [Metaxalone] (38.4 µM) | 3.33 | 4.58 |
| CC[N+](C)(CC)CCOC(=O)C(O)(c1ccccc1)C1CCCCC1 (stereo unspecified) [Oxyphenonium Bromide] (0.07 µM) | 2.2 | 2.44 |
| Nc1cc(N2CCCCC2)nc(N)[n+]1OS(=O)(=O)[O-] [Minoxidil Sulfate] (4.3 µM) | 3.4 | 3.55 |
| CN(C)CCCC1(c2ccc(F)cc2)OCc2cc(C#N)ccc21 (stereo unspecified) [Citalopram] (3.1 µM) | 2.77 | 2.43 |
| CCCCC(F)(F)[C@@]1(O)CC[C@H]2[C@@H](CC(=O)[C@@H]2CCCCCCC(=O)O)O1 [Lubiprostone] (64 µM) | 2.4 | 2.48 |
| CC(C)C1CCC(C(=O)N[C@H](Cc2ccccc2)C(=O)O)CC1 (stereo partly specified) [Nateglinide] (66.1 µM) | 2.59 | 3.16 |
| C[N+](C)(C)CCOC(N)=O [Carbachol] (37 µM) | 2.88 | 2.82 |
| c1cnc2cc3c(cc2n1)C1CNCC3C1 [Varenicline] (0.24 µM) | 2.52 | 2.29 |
| O=C1CC2(CCCC2)C(O)C(=O)N1CCCCN1CCN(c2ncccn2)CC1 (stereo unspecified) [6-Hydroxybuspirone] (0.05 µM) | 3.46 | 3.29 |
| CC12CC3CC(C)(C1)CC(N)(C3)C2 [Memantine] (1.3 µM) | 4.28 | 3.3 |
| CN(C)[C@@H]1C(O)=C(C(N)=O)C(=O)[C@@]2(O)C(O)=C3C(=O)c4c(O)cccc4[C@@](C)(O)[C@H]3C[C@@H]12 [Tetracycline] (45 µM) | 4.19 | 2.42 |
| CNC(=O)c1cc(Oc2ccc(NC(=O)Nc3ccc(Cl)c(C(F)(F)F)c3)cc2)ccn1 [Sorafenib] (10.76 µM) | 2.94 | 2.6 |
| CC(C)NCC(O)COc1ccc(CC(N)=O)cc1 (stereo unspecified) [Atenolol] (18.8 µM) | 2.37 | 2.25 |
| Clc1ccc2c(c1)C(N1CCNCC1)=Nc1ccccc1O2 [Amoxapine] (9.6 µM) | 2.24 | 3.6 |
| CO[C@@H]1[C@@H](OC(N)=O)[C@@H](O)[C@H](Oc2ccc3c(=O)c(NC(=O)c4ccc(O)c(CC=C(C)C)c4)c(O)oc3c2C)OC1(C)C [Novobiocin] (90.8 µM) | 5.81 | 6.6 |
| CO[C@H]1/C=C/O[C@@]2(C)Oc3c(C)c(O)c4c(c3C2=O)C2=NC3(CCN(CC(C)C)CC3)NC2=C(NC(=O)/C(C)=C\C=C\[C@H](C)[C@H](O)[C@@H](C)[C@@H](O)[C@@H](C)[C@H](OC(C)=O)[C@@H]1C)C4=O [Rifabutin] (0.89 µM) | 6.13 | 3.99 |
| CC(c1cc2ccccc2s1)N(O)C(N)=O (stereo unspecified) [Zileuton] (105.4 µM) | 3.71 | 5.1 |
| Nc1nc(=O)c2ncn(COC(CO)CO)c2[nH]1 [Ganciclovir] (98 µM) | 3.22 | 3.75 |
| COc1cccc2c1C(=O)c1c(O)c3c(c(O)c1C2=O)C[C@@](O)(C(=O)CO)C[C@@H]3O[C@H]1C[C@H](N)[C@H](O)[C@H](C)O1 [Doxorubicin] (0.18 µM) | 11.1 (active) | 16.7 (active) |
| CCN(CC)CCNC(=O)c1c(C)[nH]c(/C=C2\C(=O)Nc3ccc(F)cc32)c1C [Sunitinib] (0.73 µM) | 3.08 | 2.88 |
| CCC1(c2ccccc2)NC(=O)N(C)C1=O (stereo unspecified) [Mephenytoin] (343.8 µM) | 3.16 | 3.69 |

| SMILES | perturbation Mahalanobis distance [1] | perturbation Mahalanobis distance [2] |
| --- | --- | --- |
| COc1cc(C(=O)NCc2ccc(OCCN(C)C)cc2)cc(OC)c1OC [Trimethobenzamide] (257.426.762 µM) | 2.9 | 5.46 |
| CC(C)N=C(N)/N=C(\N)Nc1ccc(Cl)cc1 [Proguanil] (3 µM) | 2.24 | 3.24 |
| O=[N+]([O-])c1cnc(CO)n1CCO [Hydroxymetronidazole] (58.4 µM) | 2.36 | 3.44 |
| CC/C(=C(\c1ccc(O)cc1)c1ccc(OCCNC)cc1)c1ccccc1 [Endoxifen] (6.75 µM) | 2.6 | 7.34 (active) |
| NC(N)=NC(=O)c1nc(Cl)c(N)nc1N [Amiloride] (1.1 µM) | 5.52 | 3.78 |
| CC(=O)O.C[C@H](N)C(=O)O.NCCCC[C@H](N)C(=O)O.N[C@@H](CCC(=O)O)C(=O)O.N[C@@H](Cc1ccc(O)cc1)C(=O)O [Glatiramer Acetate] (50 µM) | 2.19 | 2.3 |
| CN(C)C(=O)C(CCN1CCC(O)(c2ccc(Cl)cc2)CC1)(c1ccccc1)c1ccccc1 [Loperamide] (32 µM) | 3.13 | 2.31 |
| CC[C@H]1OC(=O)[C@H](C)[C@@H](O[C@H]2C[C@@](C)(OC)[C@@H](O)[C@H](C)O2)[C@H](C)[C@@H](O[C@@H]2O[C@H](C)C[C@H](N(C)C)[C@H]2O)[C@](C)(O)C[C@@H](C)CN(C)[C@H](C)[C@@H](O)[C@]1(C)O [Azithromycin] (6.7 µM) | 3.29 | 4.74 |
| CCC(C)n1ncn(-c2ccc(N3CCN(c4ccc(OC[C@H]5CO[C@](Cn6cncn6)(c6ccc(Cl)cc6Cl)O5)cc4)CC3)cc2)c1=O (stereo partly specified) [Itraconazole] (14.2 µM) | 2.19 | 2.7 |
| Nc1nc2ccc(OC(F)(F)F)cc2s1 [Riluzole] (4.3 µM) | 2.51 | 3.82 |
| COc1ccccc1Oc1c(NS(=O)(=O)c2ccc(C(C)(C)C)cc2)nc(-c2ncccn2)nc1OCCO [Bosentan] (33.6 µM) | 3.04 | 5.42 |
| CCN(CCO)CCCC(C)Nc1ccnc2cc(Cl)ccc12 (stereo unspecified) [Hydroxychloroquine] (1.5 µM) | 3.38 | 2.9 |
| CCCCc1oc2ccc(NS(C)(=O)=O)cc2c1C(=O)c1ccc(OCCCN(CCCC)CCCC)cc1 [Dronedarone] (1.3 µM) | 3.58 | 2.07 |
| COCCCOc1cc(C[C@@H](C[C@H](N)[C@@H](O)C[C@H](C(=O)NCC(C)(C)C(N)=O)C(C)C)C(C)C)ccc1OC [Aliskiren] (2.5 µM) | 2.96 | 2.64 |
| CCS(=O)(=O)CCn1c([N+](=O)[O-])cnc1C [Tinidazole] (192.9 µM) | 2.45 | 2.69 |
| C[N+](C)(C)CCOC(=O)CCC(=O)OCC[N+](C)(C)C [Succinylcholine Chloride] (12.65 µM) | 2.23 | 2.84 |
| O=C1CCC(N2C(=O)c3ccccc3C2=O)C(=O)N1 (stereo unspecified) [Thalidomide] (19.4 µM) | 2.34 | 2.83 |
| NCCCC(N)(C(=O)O)C(F)F (stereo unspecified) [Eflornithine] (319.5 µM) | 2.24 | 2.74 |
| CS(=O)(=O)OCCCCOS(C)(=O)=O [Busulfan] (1.4 µM) | 2.31 | 2.95 |
| N[C@@H]1CONC1=O [D-Cycloserine] (98 µM) | 7.56 (active) | 9.13 (active) |
| CO[C@H]1O[C@@H]2O[C@@]3(C)CC[C@H]4[C@H](C)CC[C@@H]([C@H]1C)[C@@]24OO3 [Artemether] (3.9 µM) | 1.96 | 2.48 |
| CN1C(=O)CC(c2ccccc2)C1=O (stereo unspecified) [Phensuximide] (52.9 µM) | 3.2 | 2.78 |
| NS(=O)(=O)Cc1noc2ccccc12 [Zonisamide] (141.4 µM) | 2.42 | 2.95 |
| Cc1nc2n(c(=O)c1CCN1CCC(c3noc4cc(F)ccc34)CC1)CCCC2 [Risperidone] (73 µM) | 2.9 | 2.4 |
| O=C1CC2(CCCC2)CC(=O)N1CCCCN1CCN(c2ncccn2)CC1 [Buspirone] (0.05 µM) | 1.84 | 3.36 |
| CCN1CC(CCN2CCOCC2)C(c2ccccc2)(c2ccccc2)C1=O (stereo unspecified) [Doxapram] (66 µM) | 2.26 | 2.47 |
